The record followed here is PubChem BioAssay (NCATS).

Structures are written as SMILES. Records with an inconclusive call do not appear. Values without a mark were called inactive. The call rests on the fitted dose curve; in most records, active means well fitted cell-killing curve with a large enough effect; inconclusive means small, poorly fitted or top-dose-only effect; inactive means flat fitted curve, though single readings scatter.
On the % scale 0 is the no-effect control and ±100 the full control effect.

This test can be described thus: Cell Viability - LYMP2-008 (AID 980).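 Further: cells exposed to compound for 24 h at 37 °C; nearly all actives have a fitted effect of over 60% in size.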 To be noted: LYMP2-008 lymphoblastoid cell viability, qHTS; series mostly up to 92.2 µM; activity change, negative = cytotoxicity: at the top concentration. The source says: NIH Chemical Genomics Center [NCGC]
NIH Molecular Libraries Screening Centers Network [MLSCN]
National Institutes of Environmental Health Sciences [NIEHS]
National Toxicology Program [NTP]
We have developed a 1536-well cell-based assay for quantitative high throughput screening (qHTS) against a number of cell lines to determine in vitro cytotoxicity of small molecules. This particular assay uses a human lymphoblastoid cell line (LYMP2-008) purchased from Coriell Institute for Medical Research.
NCGC Assay Protocol Summary:
The CellTiter-Glo luminescent cell viability assay (Promega) is a homogeneous method to measure the number of viable cells in culture. The end point readout of this assay is based on quantitation of intracellular ATP, an indicator of metabolic activity, using the luciferase reaction. Luciferase catalyzes the oxidation of beetle Luciferin to oxyluciferin and light in the presence of ATP. The luminescent signal is proportional to amount of ATP present.
Using the CellTiter-Glo luminescent cell viability assay, the amount of cellular ATP was measured in the lymphoblastoid cell line with complete culture medium following compound treatment for 24 hours. The assay was performed in opaque white Kalypsys 1536-well plates. In the screen, tetraoctylammonium bromide was used as positive control. Library compounds were measured for their ability to cause acute toxicity in the cell line, as reflected by a decrease in intracellular ATP levels, in a concentration-dependent manner. […] AC50 values were determined from concentration-response data modeled with the standard Hill equation.
qHTS protocol for CellTiter Glo lymphoblastoid cellular assay
[Step] [Parameter] [Value] [Description]
1. Reagent; 5 uL; 2500 lymphoblastoid cells/well
2. Time; 5 hr; 37 C incubation
4. Controls; 23 nL; Tetraoctylammonium bromide 6.4pM to 92 uM
5. Time; 24 hr; 37 C incubation
6. Reagent; 5 uL; CellTiter Glo reagent
7. Time; 30 min; Room Temperature
8. Detection; Luminescence; Viewlux plate reader
Keywords: cell viability, cytotoxicity, lymphoblastoid cell line, luminescence, NTPHTS, NTPHTS_NCGC, NIEHS, DSSTox, MLSMR, MLSCN, NIH Roadmap, qHTS, NCGC
As to `Oc1c(Cl)c(Cl)c(Cl)c(Cl)c1Cl`, the “activity change, negative = cytotoxicity” value was -12%.

For the molecule `O=Cc1ccccc1`, the “activity change, negative = cytotoxicity” value is -7.08%.

As for `CC(C)(c1ccc(OCC2CO2)cc1)c1ccc(OCC2CO2)cc1` (stereo not drawn), the “activity change, negative = cytotoxicity” value is -26.5%.

For the molecule `CCOC(=O)c1ccccc1N`, the “activity change, negative = cytotoxicity” value is -6.89%.

Turning to `c1ccc2c(c1)-c1cccc3cccc-2c13`, the “activity change, negative = cytotoxicity” value is 11%.

In the case of `CCOc1cc(C=O)ccc1O`, the “activity change, negative = cytotoxicity” value was -2.81%.

For `Oc1ccccc1Cl`, the “activity change, negative = cytotoxicity” value is 2.08%.

As for `COC(=O)c1ccccc1C(=O)OC`, the “activity change, negative = cytotoxicity” value was -8.07%.

For the molecule `COC1=CC(=O)OC(CCc2ccc3c(c2)OCO3)C1` (stereo not drawn), the “activity change, negative = cytotoxicity” value is -14.4%.

As for `c1ccc(Nc2ccc3ccccc3c2)cc1`, the “activity change, negative = cytotoxicity” value was -13.3%.

For `Cc1ccccc1O`, the “activity change, negative = cytotoxicity” value was 4.42%.

Consider `CC(C)COC(=O)c1ccccc1C(=O)OCC(C)C`, for which the “activity change, negative = cytotoxicity” value was -2.42%.

For `CC(=O)/C=C/c1ccccc1`, the “activity change, negative = cytotoxicity” value is -5.44%.
